The supplement of paper PMC12669032
“And” between values parts separate entries of the source, which are not always exact repeats. Identical values can stand only once.

What follows are compounds tested on Bacteroides uniformis (assay: growth AUC relative to DMSO control (median of replicates) (fraction); higher = more growth (less inhibition), active = hit call of the paper). Settings: 20 µM; 24 h;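 active = AUC reduced over 20% with Padj below 0.05 in at least 2 of 3 replicates; inactive = otherwise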.
In short: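 OD600 was recorded every hour for 24 h in anaerobic monocultures of gut bacteria kept at 37 °C in mGAM, seeded at OD600 0.05 and given 20 µM compound in 1% DMSO. The area under each growth curve was scaled to the plate median of solvent-only wells, or to row and column medians for the industrial chemical plate. Before this step, the minimum OD was set to 0. Reported values are medians of three biological replicates run on separate days.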

Structure (SMILES) | growth AUC
Cc1c(N)cccc1N | 1 (inactive)
c1cc2ccc3cccc4ccc(c1)c2c34 | 1.02 (inactive)
O=c1oc2ccccc2c(O)c1C1CC(c2ccc(-c3ccc(Br)cc3)cc2)Cc2ccccc21 (centres undefined) | 0.86 (inactive)
COP(=O)(OC)SCn1c(=O)oc2cc(Cl)cnc21 | 1.03 (inactive)
CNC(=O)ON=C(CSC)C(C)(C)C | 1.04 (inactive)
COc1ccc(/C(=C/C(=O)N2CCOCC2)c2ccc(F)cc2)cc1OC | 0.984 (inactive)
Cc1ccc(N=CN(C)C=Nc2ccc(C)cc2C)c(C)c1 | 1.02 (inactive)
Cc1c(COC(=O)[C@@H]2[C@H](/C=C(\Cl)C(F)(F)F)C2(C)C)cccc1-c1ccccc1 | 1.01 (inactive)
CCOP(=S)(OCC)Oc1cc(-c2ccccc2)on1 | 0.955 (inactive)
COP(=O)(OC)C(O)C(Cl)(Cl)Cl (centres undefined) | 1.02 (inactive)
C=CC(N)=O | 1.01 (inactive)
CNC(=O)Oc1cc(C)c(S(C)=O)c(C)c1 (centres undefined) | 1.02 (inactive)
COP(N)(=O)SC (centres undefined) | 1.03 (inactive)
CCOP(=S)(OCC)Oc1nc(Cl)c(Cl)cc1Cl | 1 (inactive)
CC(=NC#N)N(C)Cc1ccc(Cl)nc1 | 1 (inactive) and 0.993 (inactive)
O=C(NC(=O)c1c(F)cccc1F)Nc1ccc(Cl)cc1 | 1.01 (inactive)
O=C(Nc1ccccc1)c1ccccc1I | 0.975 (inactive)
COCc1c(F)c(F)c(COC(=O)[C@@H]2[C@@H](C=C(Cl)Cl)C2(C)C)c(F)c1F | 0.969 (inactive)
CN1CSC(=S)N(C)C1 | 1.05 (inactive)
O=C1c2ccccc2C(=O)N1SC(Cl)(Cl)Cl | 1.05 (inactive)

Structure (SMILES) | growth AUC
CC(C)(C)c1ccc(CCOc2ncnc3ccccc23)cc1 | 0.944 (inactive)
NCP(=O)(O)O | 1.02 (inactive)
CC1CNC(=S)N1 (centres undefined) | 1 (inactive)
CC1(C)[C@H](/C=C(\Cl)C(F)(F)F)[C@@H]1C(=O)O[C@@H](C#N)c1cccc(Oc2ccccc2)c1 | 0.984 (inactive)
COP(=S)(OC)SCN1C(=O)c2ccccc2C1=O | 0.975 (inactive)
COP(=S)(OC)Oc1ccc(S(C)(=O)=O)c(C)c1 | 0.964 (inactive)
CC(C)NC(=O)N1CC(=O)N(c2cc(Cl)cc(Cl)c2)C1=O | 0.967 (inactive)
Cc1ccc(NC(=O)c2snnc2C)cc1Cl | 1.02 (inactive)
COCC(=O)N(c1c(C)cccc1C)N1CCOC1=O | 1 (inactive)
O=C(NC(=O)c1c(F)cccc1F)Nc1ccc(Cl)c(Oc2ncc(C(F)(F)F)cc2Cl)c1 | 1.02 (inactive)
COP(=O)(OC)OC(Br)C(Cl)(Cl)Br (centres undefined) | 0.962 (inactive)
CC(C)(COCc1cccc(Oc2ccccc2)c1)c1ccc(OC(F)(F)Br)cc1 | 1.02 (inactive)
CC1(C)C(C=C(Cl)Cl)C1C(=O)OC(C#N)c1cccc(Oc2ccccc2)c1 (mixture of isomers) | 1.01 (inactive)
CNC(=O)Oc1ccccc1OC(CCl)OC (centres undefined) | 0.982 (inactive)
CCOP(=O)(OCC)Oc1ccc([N+](=O)[O-])cc1 | 1 (inactive)
N#Cc1cc(Br)c(O)c(Br)c1 | 0.988 (inactive)
COP(=S)(OC)Oc1cc(Cl)c(I)cc1Cl | 0.954 (inactive)
COP(=S)(OC)Oc1ccc([N+](=O)[O-])cc1 | 0.96 (inactive)
CC(C)[C@@H](Nc1ccc(C(F)(F)F)cc1Cl)C(=O)OC(C#N)c1cccc(Oc2ccccc2)c1 (some centres undefined) | 1.01 (inactive)
